The values below come from ChEMBL document CHEMBL1961873, “Compounds: GSK PKIS; Assays: Nanosyn kinase panel” (2012).

The target in assay [1] is Sphingosine kinase 1 (Homo sapiens) (UniProt Q9NYA1). To be noted: at 1 µM.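 Further: mean SPHK1 inhibition value reported from the GSK PKIS kinase panel screen.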
For assay [2], the target named is T1, Sphingosine kinase 2 (Homo sapiens) (UniProt Q9NRA0).
T1 sequence (whole entry): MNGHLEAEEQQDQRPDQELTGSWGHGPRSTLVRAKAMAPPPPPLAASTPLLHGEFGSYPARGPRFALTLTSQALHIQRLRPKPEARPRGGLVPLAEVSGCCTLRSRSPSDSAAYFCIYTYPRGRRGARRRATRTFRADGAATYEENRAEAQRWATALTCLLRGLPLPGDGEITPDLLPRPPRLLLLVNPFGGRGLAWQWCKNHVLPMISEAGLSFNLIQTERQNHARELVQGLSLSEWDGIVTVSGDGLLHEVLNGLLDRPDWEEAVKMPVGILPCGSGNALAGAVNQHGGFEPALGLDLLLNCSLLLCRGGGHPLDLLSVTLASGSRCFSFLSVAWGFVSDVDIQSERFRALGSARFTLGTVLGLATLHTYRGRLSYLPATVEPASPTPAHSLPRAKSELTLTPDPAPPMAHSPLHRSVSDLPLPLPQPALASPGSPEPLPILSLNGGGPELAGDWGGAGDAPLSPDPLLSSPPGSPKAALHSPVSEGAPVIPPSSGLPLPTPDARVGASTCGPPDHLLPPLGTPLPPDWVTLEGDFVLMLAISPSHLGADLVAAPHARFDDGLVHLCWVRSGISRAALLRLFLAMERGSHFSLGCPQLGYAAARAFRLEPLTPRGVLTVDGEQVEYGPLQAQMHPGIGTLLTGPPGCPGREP
To be noted: at 0.1 µM.

Assay [3] deals with T1, Sphingosine kinase 2 (Homo sapiens). As to conditions: at 1 µM.
For assay [4], the target named is Casein kinase II subunit alpha (Homo sapiens) (UniProt P68400). As to conditions: at 0.1 µM.
Chain of Casein kinase II subunit alpha (Homo sapiens) (P68400 whole entry, looked up): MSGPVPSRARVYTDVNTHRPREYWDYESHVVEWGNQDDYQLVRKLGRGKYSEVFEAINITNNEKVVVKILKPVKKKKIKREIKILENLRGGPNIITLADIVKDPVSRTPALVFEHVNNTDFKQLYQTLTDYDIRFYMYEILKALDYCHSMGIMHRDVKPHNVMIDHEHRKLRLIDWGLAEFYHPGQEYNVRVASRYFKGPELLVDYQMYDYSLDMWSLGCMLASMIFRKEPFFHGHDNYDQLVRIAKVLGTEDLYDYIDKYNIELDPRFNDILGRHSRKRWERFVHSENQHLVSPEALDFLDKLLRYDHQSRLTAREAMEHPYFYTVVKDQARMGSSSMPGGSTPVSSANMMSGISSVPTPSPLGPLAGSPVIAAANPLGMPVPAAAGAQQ
Assay [5] has the same target. To be noted: at 1 µM.
Assay [6] has as its target T2, Inhibitor of nuclear factor kappa-B kinase subunit alpha (Homo sapiens) (UniProt O15111).
T2 sequence (whole entry): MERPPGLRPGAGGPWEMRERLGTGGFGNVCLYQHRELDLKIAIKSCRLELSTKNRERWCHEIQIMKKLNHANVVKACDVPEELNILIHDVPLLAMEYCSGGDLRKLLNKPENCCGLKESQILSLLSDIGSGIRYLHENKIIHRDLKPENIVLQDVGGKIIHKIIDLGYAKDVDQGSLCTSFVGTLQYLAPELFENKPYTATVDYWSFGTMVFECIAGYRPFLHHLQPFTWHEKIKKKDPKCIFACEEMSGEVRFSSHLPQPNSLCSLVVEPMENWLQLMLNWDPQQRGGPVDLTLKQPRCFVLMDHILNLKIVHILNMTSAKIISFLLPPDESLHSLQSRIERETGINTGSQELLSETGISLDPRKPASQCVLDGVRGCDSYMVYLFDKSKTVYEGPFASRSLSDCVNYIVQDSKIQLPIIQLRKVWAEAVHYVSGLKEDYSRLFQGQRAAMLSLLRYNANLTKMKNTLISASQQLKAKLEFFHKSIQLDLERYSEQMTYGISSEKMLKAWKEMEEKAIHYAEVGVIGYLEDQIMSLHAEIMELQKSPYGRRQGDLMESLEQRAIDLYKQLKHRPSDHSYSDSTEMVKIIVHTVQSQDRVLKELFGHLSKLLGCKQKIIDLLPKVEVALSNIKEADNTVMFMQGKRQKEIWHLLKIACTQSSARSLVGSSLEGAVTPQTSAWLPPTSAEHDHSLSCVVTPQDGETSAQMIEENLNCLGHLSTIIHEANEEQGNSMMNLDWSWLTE
As to conditions: at 0.1 µM.

The target of assay [7] is T2, Inhibitor of nuclear factor kappa-B kinase subunit alpha (Homo sapiens). As to conditions: at 1 µM.
For assay [8], the target named is T3, Inhibitor of nuclear factor kappa-B kinase subunit beta (Homo sapiens) (UniProt O14920).
T3 sequence (whole entry): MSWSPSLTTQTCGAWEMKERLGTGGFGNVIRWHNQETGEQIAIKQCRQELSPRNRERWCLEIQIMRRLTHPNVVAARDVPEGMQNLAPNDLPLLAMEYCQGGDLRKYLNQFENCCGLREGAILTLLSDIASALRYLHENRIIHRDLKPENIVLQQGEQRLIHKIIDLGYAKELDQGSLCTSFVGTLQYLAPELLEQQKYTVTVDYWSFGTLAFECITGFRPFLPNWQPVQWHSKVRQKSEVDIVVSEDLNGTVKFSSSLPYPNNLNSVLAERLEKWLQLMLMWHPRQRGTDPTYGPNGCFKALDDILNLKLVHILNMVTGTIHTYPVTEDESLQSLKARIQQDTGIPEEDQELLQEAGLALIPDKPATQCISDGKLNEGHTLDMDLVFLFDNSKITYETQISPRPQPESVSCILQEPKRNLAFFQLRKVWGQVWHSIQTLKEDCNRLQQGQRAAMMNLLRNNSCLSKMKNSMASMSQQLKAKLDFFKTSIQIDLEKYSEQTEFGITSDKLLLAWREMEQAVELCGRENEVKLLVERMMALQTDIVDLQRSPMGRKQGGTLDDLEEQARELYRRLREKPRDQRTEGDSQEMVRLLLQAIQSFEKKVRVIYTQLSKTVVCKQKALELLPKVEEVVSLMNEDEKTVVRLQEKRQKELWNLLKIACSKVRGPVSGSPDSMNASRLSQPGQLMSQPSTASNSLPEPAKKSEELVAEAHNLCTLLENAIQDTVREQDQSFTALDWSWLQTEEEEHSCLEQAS
To be noted: at 0.1 µM.

In assay [9] the target is T3, Inhibitor of nuclear factor kappa-B kinase subunit beta (Homo sapiens). To be noted: at 1 µM.
Assay [10] concerns the target T4, Inhibitor of nuclear factor kappa-B kinase subunit epsilon (Homo sapiens) (UniProt Q14164).
T4 sequence (whole entry): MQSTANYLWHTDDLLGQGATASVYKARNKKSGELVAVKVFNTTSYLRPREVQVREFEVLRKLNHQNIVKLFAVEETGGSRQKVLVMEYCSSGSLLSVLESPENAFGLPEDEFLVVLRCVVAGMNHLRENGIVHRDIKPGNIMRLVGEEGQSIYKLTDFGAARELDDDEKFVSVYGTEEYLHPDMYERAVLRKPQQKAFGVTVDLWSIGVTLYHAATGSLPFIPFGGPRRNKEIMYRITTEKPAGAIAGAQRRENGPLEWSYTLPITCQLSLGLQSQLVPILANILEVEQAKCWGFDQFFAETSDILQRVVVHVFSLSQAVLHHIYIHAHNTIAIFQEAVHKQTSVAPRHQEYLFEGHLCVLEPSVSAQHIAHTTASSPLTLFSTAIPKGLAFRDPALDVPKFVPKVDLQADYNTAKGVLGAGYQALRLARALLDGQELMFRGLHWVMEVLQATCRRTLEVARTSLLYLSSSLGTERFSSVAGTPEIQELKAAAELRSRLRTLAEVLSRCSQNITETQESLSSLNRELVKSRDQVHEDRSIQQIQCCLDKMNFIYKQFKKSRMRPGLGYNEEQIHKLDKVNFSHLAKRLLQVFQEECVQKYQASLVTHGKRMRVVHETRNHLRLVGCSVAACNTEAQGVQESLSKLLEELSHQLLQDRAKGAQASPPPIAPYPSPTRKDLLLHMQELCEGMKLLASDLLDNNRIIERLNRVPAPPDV
To be noted: at 0.1 µM.

Assay [11] addresses T4, Inhibitor of nuclear factor kappa-B kinase subunit epsilon (Homo sapiens). To be noted: at 1 µM.
Assay [12] has as its target T5, Serine/threonine-protein kinase Nek1 (Homo sapiens) (UniProt Q96PY6).
T5 sequence (whole entry): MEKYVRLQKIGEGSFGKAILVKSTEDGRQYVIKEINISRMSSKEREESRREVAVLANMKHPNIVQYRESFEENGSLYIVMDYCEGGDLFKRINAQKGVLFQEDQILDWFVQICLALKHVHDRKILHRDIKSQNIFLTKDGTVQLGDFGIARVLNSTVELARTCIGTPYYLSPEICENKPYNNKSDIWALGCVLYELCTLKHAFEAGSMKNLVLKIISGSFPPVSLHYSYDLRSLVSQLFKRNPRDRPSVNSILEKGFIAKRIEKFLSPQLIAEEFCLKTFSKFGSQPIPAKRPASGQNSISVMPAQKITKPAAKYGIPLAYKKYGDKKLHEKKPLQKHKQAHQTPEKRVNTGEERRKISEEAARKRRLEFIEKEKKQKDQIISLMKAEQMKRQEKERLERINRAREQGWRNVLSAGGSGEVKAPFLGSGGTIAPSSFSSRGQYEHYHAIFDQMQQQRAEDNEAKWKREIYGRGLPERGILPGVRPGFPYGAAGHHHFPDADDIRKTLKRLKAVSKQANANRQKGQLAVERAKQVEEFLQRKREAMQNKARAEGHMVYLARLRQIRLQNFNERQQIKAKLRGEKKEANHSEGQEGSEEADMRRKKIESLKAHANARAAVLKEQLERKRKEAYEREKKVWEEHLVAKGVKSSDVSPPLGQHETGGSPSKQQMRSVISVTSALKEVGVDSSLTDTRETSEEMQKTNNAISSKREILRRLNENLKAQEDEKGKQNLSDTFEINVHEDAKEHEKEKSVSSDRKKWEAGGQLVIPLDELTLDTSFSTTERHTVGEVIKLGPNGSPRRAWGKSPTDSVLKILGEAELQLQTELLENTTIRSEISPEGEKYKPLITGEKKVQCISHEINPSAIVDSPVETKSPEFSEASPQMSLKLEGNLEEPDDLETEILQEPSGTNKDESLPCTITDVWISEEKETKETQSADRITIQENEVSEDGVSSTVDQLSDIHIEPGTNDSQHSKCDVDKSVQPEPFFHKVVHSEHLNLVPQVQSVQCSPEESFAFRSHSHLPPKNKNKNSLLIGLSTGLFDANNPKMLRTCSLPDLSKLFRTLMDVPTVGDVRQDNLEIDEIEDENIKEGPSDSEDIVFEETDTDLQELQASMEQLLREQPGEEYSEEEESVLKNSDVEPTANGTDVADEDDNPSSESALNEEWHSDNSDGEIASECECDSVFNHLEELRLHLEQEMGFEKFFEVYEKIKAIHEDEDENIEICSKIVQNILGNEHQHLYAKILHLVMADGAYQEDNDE
To be noted: at 0.1 µM.

The target in assay [13] is T5, Serine/threonine-protein kinase Nek1 (Homo sapiens). To be noted: at 1 µM.
The target in assay [14] is T6, Serine/threonine-protein kinase Nek2 (Homo sapiens) (UniProt P51955).
T6 sequence (whole entry): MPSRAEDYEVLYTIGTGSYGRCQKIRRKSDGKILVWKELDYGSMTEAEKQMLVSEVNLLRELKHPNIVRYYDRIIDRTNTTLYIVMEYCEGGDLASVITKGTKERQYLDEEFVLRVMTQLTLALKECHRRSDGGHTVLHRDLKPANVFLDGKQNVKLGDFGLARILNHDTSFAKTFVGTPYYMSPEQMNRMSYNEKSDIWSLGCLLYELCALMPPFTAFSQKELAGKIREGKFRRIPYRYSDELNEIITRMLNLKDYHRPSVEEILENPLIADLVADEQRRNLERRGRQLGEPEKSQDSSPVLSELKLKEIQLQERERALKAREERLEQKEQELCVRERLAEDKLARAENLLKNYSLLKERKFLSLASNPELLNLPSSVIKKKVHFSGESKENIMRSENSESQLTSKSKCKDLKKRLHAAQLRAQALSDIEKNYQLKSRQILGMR
To be noted: at 0.1 µM.

Assay [15] deals with T6, Serine/threonine-protein kinase Nek2 (Homo sapiens). To be noted: at 1 µM.
For assay [16], the target named is Serine/threonine-protein kinase Nek6 (Homo sapiens) (UniProt Q9HC98). To be noted: at 0.1 µM.
Chain of Serine/threonine-protein kinase Nek6 (Homo sapiens) (Q9HC98 whole entry): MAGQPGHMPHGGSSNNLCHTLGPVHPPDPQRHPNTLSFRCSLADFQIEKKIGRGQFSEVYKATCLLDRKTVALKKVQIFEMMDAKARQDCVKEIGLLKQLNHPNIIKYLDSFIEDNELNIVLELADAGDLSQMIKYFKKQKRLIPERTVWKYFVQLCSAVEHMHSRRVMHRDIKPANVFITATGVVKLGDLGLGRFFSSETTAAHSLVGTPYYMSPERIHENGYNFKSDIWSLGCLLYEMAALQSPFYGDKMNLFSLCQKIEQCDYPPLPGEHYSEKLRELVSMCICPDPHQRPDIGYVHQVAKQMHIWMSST
For assay [17] the target is unchanged. To be noted: at 1 µM.
Assay [18] has as its target Serine/threonine-protein kinase Nek7 (Homo sapiens) (UniProt Q8TDX7). As to conditions: at 0.1 µM.
For assay [19] the target is unchanged. As to conditions: at 1 µM.
The target of assay [20] is T7, Serine/threonine-protein kinase Nek9 (Homo sapiens) (UniProt Q8TD19).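 Further: reported value is the mean percent inhibition of NEK9.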
T7 sequence (whole entry): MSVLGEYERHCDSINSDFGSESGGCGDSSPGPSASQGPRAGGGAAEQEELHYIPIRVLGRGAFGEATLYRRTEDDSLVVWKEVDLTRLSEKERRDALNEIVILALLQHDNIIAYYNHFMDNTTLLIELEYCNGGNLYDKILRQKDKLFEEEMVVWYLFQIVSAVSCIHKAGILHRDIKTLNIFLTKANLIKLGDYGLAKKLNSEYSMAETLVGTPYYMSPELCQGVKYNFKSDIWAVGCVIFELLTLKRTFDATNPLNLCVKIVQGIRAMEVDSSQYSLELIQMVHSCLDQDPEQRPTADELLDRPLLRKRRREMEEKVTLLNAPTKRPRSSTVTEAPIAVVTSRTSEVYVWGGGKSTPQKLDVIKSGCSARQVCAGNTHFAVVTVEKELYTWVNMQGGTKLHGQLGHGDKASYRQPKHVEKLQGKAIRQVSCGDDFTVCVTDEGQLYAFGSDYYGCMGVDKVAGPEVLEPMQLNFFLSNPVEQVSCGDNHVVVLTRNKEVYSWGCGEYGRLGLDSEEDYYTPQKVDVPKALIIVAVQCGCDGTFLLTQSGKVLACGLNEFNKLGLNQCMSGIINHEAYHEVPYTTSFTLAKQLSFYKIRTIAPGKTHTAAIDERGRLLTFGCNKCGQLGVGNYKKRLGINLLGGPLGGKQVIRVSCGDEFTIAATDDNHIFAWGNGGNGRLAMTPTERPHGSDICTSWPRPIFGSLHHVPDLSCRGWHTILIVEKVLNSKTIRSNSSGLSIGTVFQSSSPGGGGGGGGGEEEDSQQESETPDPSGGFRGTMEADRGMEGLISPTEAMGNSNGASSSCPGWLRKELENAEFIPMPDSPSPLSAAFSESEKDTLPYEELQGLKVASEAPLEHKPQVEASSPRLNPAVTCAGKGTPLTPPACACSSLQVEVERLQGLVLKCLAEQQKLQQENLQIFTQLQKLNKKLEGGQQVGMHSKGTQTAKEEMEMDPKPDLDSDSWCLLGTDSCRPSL
As to conditions: at 0.1 µM.

Chain of Serine/threonine-protein kinase Nek7 (Homo sapiens) (Q8TDX7 whole entry, looked up): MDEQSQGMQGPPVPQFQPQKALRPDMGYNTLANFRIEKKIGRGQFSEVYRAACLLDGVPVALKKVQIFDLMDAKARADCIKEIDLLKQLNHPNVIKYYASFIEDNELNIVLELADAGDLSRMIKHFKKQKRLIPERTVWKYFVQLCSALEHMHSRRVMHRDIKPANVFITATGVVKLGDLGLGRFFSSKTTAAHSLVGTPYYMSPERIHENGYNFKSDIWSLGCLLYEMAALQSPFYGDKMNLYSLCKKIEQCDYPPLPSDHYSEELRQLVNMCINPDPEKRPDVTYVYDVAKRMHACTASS
Chain of Sphingosine kinase 1 (Homo sapiens) (Q9NYA1 whole entry): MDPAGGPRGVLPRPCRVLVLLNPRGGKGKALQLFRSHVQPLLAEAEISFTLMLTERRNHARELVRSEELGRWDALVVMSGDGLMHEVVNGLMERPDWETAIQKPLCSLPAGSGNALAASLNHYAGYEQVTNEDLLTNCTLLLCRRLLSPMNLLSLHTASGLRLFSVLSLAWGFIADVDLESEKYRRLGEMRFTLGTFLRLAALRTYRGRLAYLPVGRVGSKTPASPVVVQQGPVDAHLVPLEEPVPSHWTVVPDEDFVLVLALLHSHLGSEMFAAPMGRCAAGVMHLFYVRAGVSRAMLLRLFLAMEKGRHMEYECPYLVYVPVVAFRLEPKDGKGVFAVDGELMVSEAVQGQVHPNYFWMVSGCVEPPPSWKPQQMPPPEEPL

Broadly, the inhibition is the relative decrease from the control value, in per cent. As for `COc1cc(N2CCN(C(C)C)CC2)ccc1Nc1nc(Nc2cccc3ncccc23)c2cc[nH]c2n1`, the inhibition in assay [1] is -2%; in [2], 0%; in assay [3], -0.78%; in assay [4], 1.04%; in [5] it was 1.8%; in assay [6], 4.1%. Besides, the inhibition in [7] was -3.72%; in assay [8], 1.05%; in [9] it was -2.01%; in assay [10], -1.3%; in [11], 0.88%; in [12] it was -0.11%. The inhibition was 0.84% in [13]; -0.73% in assay [14]; -0.48% in [15]; -0.86% in assay [16]; -2.27% in [17]; 1.54% in assay [18]. Moreover, the inhibition in assay [19] is -0.41%; in assay [20], 4.56%.
